In PubChem BioAssay (EPA / NIEHS):
Active and inactive are the calls of the source. How the source made its calls: active means hit-call score of the fitted dose curve at least 0.9, where 1 is the maximum; inactive means score below 0.9.

Key:
[1] = ATG_CRE_CIS: Attagene CIS-FACTORIAL HepG2 Assay for human cAMP Responsive Element (CRE) binding protein 3 (AID 2282926); conditions: HepG2 CRE cis-reporter, Attagene multiplexed mRNA; actives raise or lower the signal
Outline: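 Readout: fluorescently labelled reporter transcripts resolved by capillary electrophoresis after RT-PCR, taken 24 h post-dosing in transfected HepG2. Endogenous transcription factor activity drives each cis-element reporter; gain or loss of signal fitted relative to DMSO control.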

[2] = biological target: CCAAT/enhancer-binding protein beta (Homo sapiens) (UniProt P17676); experiment: ATG_C_EBP_CIS: Attagene CIS-FACTORIAL HepG2 Assay for human CCAAT/Enhancer Binding Protein (C/EBP) beta (AID 2282927); conditions: HepG2 Attagene cis-factorial transcription factor reporter; actives raise or lower the signal
Chain of CCAAT/enhancer-binding protein beta (Homo sapiens) (P17676 whole entry, looked up): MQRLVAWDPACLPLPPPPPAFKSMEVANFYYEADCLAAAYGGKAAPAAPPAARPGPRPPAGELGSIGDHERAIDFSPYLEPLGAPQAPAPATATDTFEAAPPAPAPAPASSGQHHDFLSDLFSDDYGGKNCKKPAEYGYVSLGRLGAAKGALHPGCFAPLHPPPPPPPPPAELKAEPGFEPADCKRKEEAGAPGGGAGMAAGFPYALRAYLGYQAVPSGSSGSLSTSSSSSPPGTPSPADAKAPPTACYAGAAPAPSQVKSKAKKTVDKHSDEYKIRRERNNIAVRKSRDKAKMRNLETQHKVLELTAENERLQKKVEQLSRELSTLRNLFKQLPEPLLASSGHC
Outline: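 Changes in reporter mRNA, rather than exogenous chimeric receptor activity, reflect native C/EBP signalling in transfected HepG2 cells dosed for 24 h; transcripts are detected by RT-PCR and capillary electrophoresis.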

[3] = ATG_DR4_LXR_CIS: Attagene CIS-FACTORIAL HepG2 Assay for human Liver X Receptor (LXR), DR4 submotif (AID 2282929); conditions: HepG2 Attagene DR4 cis-reporter, mRNA transcription; actives raise or lower the signal
Outline: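 Measures endogenous transcription factor activity via a DR4-driven reporter transcript in human HepG2 cells. Compounds incubated 24 h; mRNA quantified by RT-PCR and capillary electrophoresis, analysed as gain or loss of signal versus DMSO.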

[4] = biological target: Aryl hydrocarbon receptor (Homo sapiens) (UniProt P35869); experiment: ATG_Ahr_CIS: Attagene CIS-FACTORIAL HepG2 Assay for human Aryl Hydrocarbon Receptor (Ahr) (AID 2282930); conditions: HepG2 AhR cis-factorial reporter transcription; actives raise or lower the signal
Chain of Aryl hydrocarbon receptor (Homo sapiens) (P35869 whole entry, looked up): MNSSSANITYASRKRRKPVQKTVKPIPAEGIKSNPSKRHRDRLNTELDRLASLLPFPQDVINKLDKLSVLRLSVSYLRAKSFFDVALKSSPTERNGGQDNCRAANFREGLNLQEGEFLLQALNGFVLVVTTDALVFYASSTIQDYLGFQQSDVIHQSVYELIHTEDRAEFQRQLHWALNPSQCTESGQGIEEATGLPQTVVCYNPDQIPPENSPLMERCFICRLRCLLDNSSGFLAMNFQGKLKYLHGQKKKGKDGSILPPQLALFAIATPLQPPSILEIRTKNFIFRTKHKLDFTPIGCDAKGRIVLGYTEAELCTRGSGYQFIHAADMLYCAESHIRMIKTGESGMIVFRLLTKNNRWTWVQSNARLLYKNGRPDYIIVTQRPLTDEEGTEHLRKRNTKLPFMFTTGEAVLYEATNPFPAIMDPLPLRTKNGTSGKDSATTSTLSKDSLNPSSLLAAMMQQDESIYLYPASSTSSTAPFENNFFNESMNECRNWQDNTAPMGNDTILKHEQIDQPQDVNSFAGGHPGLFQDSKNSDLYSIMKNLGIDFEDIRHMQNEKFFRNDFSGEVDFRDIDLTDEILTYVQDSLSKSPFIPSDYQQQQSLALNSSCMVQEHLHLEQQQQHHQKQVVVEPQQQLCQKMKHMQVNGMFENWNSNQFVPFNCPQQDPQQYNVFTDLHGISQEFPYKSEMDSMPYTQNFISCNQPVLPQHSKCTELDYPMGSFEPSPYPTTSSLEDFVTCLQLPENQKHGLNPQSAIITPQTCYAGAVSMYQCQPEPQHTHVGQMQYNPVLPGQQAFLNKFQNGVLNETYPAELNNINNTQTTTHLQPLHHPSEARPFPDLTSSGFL
Outline: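 HepG2, transient MRTU (cis) transfection, 24 h exposure. RNA → cDNA → PCR → 6-FAM primer extension → HpaI 2 h 37 C → CE. Fit: bidirectional, DMSO baseline.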

[5] = ATG_AP_1_CIS: Attagene CIS-FACTORIAL HepG2 Assay for human Activator Protein 1 (AP-1) (AID 2282931); conditions: HepG2 Attagene cis-factorial AP-1 reporter mRNA; actives raise or lower the signal
Outline: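 Bidirectional concentration-response fitting against DMSO controls. Underlying signal: reporter mRNA from cis-promoter constructs in transiently transfected HepG2, measured after 24 h by RT-PCR and capillary electrophoresis.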

[6] = ATG_AP_2_CIS: Attagene CIS-FACTORIAL HepG2 Assay for human Activator Protein 2 (AP-2) (AID 2282932); conditions: HepG2 AP-2 cis-reporter, Attagene transcription factor profiling; actives raise or lower the signal
Outline: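 Endogenous transcription factor activity is reported through transfected multiplex reporter constructs in HepG2, after 24 h of compound exposure. Transcripts were quantified by RT-PCR and capillary electrophoresis of fluorescent fragments. Bidirectional fit against DMSO.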

[7] = ATG_BRE_CIS: Attagene CIS-FACTORIAL HepG2 Assay for human Bone Morphogenetic Protein (BMP) Response Element (BRE) (AID 2282933); conditions: HepG2 BMP response element reporter, Attagene transcription factor profiling; actives raise or lower the signal
Outline: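 HepG2 cells transiently transfected with multiplexed cis-element reporter units were dosed with chemical for 24 h. Reporter mRNA was measured by RT-PCR with fluorescent labelling, HpaI digestion and capillary electrophoresis; bidirectional fitting relative to DMSO.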

[8] = biological target: Retinoic acid receptor alpha (Homo sapiens) (UniProt P10276); experiment: ATG_DR5_RAR_CIS: Attagene CIS-FACTORIAL HepG2 Assay for human Retinoic Acid Receptor Alpha (RARE), DR5 submotif (AID 2282934); conditions: HepG2 Attagene cis-factorial RARE DR5 reporter, mRNA; actives raise or lower the signal
Chain of Retinoic acid receptor alpha (Homo sapiens) (P10276 whole entry, looked up): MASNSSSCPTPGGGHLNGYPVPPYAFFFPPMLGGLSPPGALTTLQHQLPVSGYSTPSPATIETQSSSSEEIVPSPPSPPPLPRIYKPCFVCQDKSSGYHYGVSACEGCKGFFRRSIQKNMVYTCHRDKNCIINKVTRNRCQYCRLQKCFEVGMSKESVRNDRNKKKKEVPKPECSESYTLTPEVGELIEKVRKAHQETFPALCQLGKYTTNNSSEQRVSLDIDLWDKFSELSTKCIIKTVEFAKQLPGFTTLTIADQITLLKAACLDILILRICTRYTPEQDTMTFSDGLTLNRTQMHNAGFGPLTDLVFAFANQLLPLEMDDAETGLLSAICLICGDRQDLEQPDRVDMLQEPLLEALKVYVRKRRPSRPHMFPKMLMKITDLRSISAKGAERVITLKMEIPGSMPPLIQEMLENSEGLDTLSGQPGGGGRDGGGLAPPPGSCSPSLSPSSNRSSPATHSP
Outline: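 HepG2, transient cis-reporter transfection, 24 h exposure. mRNA readout: RT-PCR, FAM label, HpaI cut, capillary electrophoresis. DMSO baseline, gain/loss fitting.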

[9] = biological target: Transcription factor E2F1 (Homo sapiens) (UniProt Q01094); experiment: ATG_E2F_CIS: Attagene CIS-FACTORIAL HepG2 Assay for human E2F Transcription Factor 1 (AID 2282935); conditions: HepG2 Attagene cis-reporter, E2F reporter RNA transcripts; actives raise or lower the signal
Chain of Transcription factor E2F1 (Homo sapiens) (Q01094 whole entry, looked up): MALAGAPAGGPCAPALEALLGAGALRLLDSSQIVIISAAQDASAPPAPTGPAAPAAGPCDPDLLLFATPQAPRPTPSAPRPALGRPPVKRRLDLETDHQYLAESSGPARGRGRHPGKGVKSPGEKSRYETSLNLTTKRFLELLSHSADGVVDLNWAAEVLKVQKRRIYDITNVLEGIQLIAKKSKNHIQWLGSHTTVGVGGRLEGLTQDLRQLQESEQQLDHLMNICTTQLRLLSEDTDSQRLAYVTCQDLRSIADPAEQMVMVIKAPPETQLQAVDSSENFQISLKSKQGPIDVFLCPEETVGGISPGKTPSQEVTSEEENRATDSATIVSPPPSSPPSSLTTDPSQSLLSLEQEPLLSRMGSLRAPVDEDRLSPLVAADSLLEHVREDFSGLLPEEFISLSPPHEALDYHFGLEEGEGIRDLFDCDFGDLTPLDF
Outline: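 Gain or loss of reporter transcript, fitted against DMSO, reflects E2F1-driven transcription. Transiently transfected HepG2 dosed 24 h before RNA isolation. Quantified by fluorescent RT-PCR products separated by capillary electrophoresis.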

[10] = ATG_E_Box_CIS: Attagene CIS-FACTORIAL HepG2 Assay for human Enhancer Box (E-box) (AID 2282936); conditions: HepG2 E-box cis-reporter transcription, actives raise or lower the signal
Outline: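 E-box-driven reporter transcripts measured in transiently transfected HepG2 after 24 h exposure: RNA reverse-transcribed, PCR-amplified, fluorescently labelled, digested and resolved by capillary electrophoresis. Gain or loss relative to DMSO.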

[11] = ATG_M_61_CIS: Attagene CIS-FACTORIAL HepG2 Assay for M61 Transcription Factor (Internal Marker) (AID 2282937); conditions: HepG2 Attagene CIS-FACTORIAL M61 internal marker reporter; actives raise or lower the signal
Outline: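 Fluorescence from labelled cDNA fragments, separated by capillary electrophoresis, quantifies reporter induction. HepG2 cells bearing transiently transfected cis-promoter MRTUs were incubated with test chemical for 24 h; DMSO defined baseline for gain/loss fitting.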

[12] = ATG_EGR_CIS: Attagene CIS-FACTORIAL HepG2 Assay for human Early Growth Response 1 (EGR1) (AID 2282938); conditions: HepG2 Attagene CIS-FACTORIAL EGR reporter mRNA; actives raise or lower the signal
Outline: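 Cell-based multiplex transcription assay: HepG2 carrying transfected cis-element reporter units, 24 h chemical treatment. Fluorescence from capillary electrophoresis of RT-PCR products gives mRNA levels; fitting is bidirectional relative to DMSO.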

[13] = ATG_M_19_CIS: Attagene CIS-FACTORIAL HepG2 Assay for M19 Transcription Factor (Internal Marker) (AID 2282939); conditions: HepG2 Attagene CIS-FACTORIAL M19 internal marker reporter; actives raise or lower the signal
Outline: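 HepG2 cells transiently transfected with cis-regulated multiple reporter transcription units were dosed for 24 h; reporter mRNA was quantified by RT-PCR, 6-FAM primer-extension labelling, HpaI digestion and capillary electrophoresis, with bidirectional fitting against DMSO baseline.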

[14] = ATG_ERE_CIS: Attagene CIS-FACTORIAL HepG2 Assay for Estrogen Response Element (ERE) (AID 2282940); conditions: HepG2 ERE cis-reporter, Attagene RNA transcript; actives raise or lower the signal
Outline: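 HepG2 cells transiently transfected with cis-promoter-driven multiplexed reporter transcription units report endogenous TF activity. After 24 h compound exposure, reporter mRNA is quantified by RT-PCR with capillary electrophoresis fluorescence; bidirectional fitting versus DMSO baseline.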

[15] = ATG_Ets_CIS: Attagene CIS-FACTORIAL HepG2 Assay for human Erythroblast Transformation Specific (ETS) (AID 2282941); conditions: HepG2 ETS cis-reporter transcription, actives raise or lower the signal
Outline: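 RT-PCR/capillary electrophoresis fluorescence read-out of reporter mRNA; HepG2 transient multi-reporter transfection; 24 h compound exposure; gain or loss of signal fitted bidirectionally relative to DMSO.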

[16] = biological target: Hepatocyte nuclear factor 3-beta (Homo sapiens) (UniProt Q9Y261); experiment: ATG_FoxA2_CIS: Attagene CIS-FACTORIAL HepG2 Assay for human Forkhead box A2 (FOXA2) (AID 2282942); conditions: HepG2 cis-reporter transcription factor activity, 24 h; actives raise or lower the signal
Chain of Hepatocyte nuclear factor 3-beta (Homo sapiens) (Q9Y261 whole entry, looked up): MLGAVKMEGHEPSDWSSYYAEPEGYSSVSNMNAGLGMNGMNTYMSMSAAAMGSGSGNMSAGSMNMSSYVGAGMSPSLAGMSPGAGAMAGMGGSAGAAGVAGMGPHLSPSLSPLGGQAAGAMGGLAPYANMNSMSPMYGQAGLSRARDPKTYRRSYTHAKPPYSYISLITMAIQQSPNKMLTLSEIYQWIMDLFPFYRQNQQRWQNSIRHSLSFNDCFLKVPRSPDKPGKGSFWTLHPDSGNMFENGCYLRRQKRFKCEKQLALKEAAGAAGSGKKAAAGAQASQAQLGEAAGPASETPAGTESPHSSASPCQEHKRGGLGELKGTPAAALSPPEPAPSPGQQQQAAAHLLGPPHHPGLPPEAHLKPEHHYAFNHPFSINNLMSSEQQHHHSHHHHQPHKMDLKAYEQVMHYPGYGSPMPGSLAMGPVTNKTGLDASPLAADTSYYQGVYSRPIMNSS
Outline: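 In transiently transfected human HepG2 cells, promoter-driven reporter mRNA levels after 24 h chemical exposure are determined via RT-PCR with capillary electrophoresis. DMSO serves as baseline for bidirectional fitting.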

[17] = ATG_FoxO_CIS: Attagene CIS-FACTORIAL HepG2 Assay for human Forkhead box O (FoxO) (AID 2282943); conditions: HepG2 Attagene cis-reporter, FoxO element, mRNA; actives raise or lower the signal
Outline: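 Human hepatoma HepG2 cells carry transiently introduced reporter transcription units controlled by cis promoter elements. Chemical treatment lasted 24 h, and mRNA signal was compared with DMSO.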

[18] = ATG_GATA_CIS: Attagene CIS-FACTORIAL HepG2 Assay for human GATA Binding Protein (AID 2282944); conditions: HepG2 GATA cis-element reporter, Attagene multiplex mRNA; actives raise or lower the signal
Outline: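 HepG2 cells transiently transfected with multiplexed cis-element reporter units reflecting endogenous transcription factor activity; reporter mRNA measured after 24 h dosing by RT-PCR, 6-FAM labeling, HpaI digestion and capillary electrophoresis. Bidirectional fitting versus DMSO baseline.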

[19] = ATG_GLI_CIS: Attagene CIS-FACTORIAL HepG2 Assay for human Zinc Finger Protein GLI1 (AID 2282945); conditions: HepG2, Attagene cis-factorial reporter mRNA, GLI element; actives raise or lower the signal
Outline: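 Bidirectional curve fits relative to DMSO, using reporter mRNA levels from RT-PCR plus capillary electrophoresis. Cells were HepG2 transiently carrying cis-regulated reporter constructs, harvested 24 h after dosing.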

[20] = ATG_CMV_CIS: Attagene CIS-FACTORIAL HepG2 Assay for human CMV (Internal Marker) (AID 2282928); conditions: HepG2 CMV promoter reporter, transcription factor profiling; actives raise or lower the signal;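 further: endpoint acts as a background internal control marker rather than a target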
Outline: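 Readout: fluorescent reporter cDNA fragments separated by capillary electrophoresis after RT-PCR and HpaI cut. Cells: HepG2 carrying transfected cis-promoter reporter constructs, dosed 24 h. Endpoint serves as background internal-marker control, fit bidirectionally versus DMSO.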

Measured: AC50

C=CC(=O)OCCOC(=O)C=C
active: [3] 27.4 µM | [5] 126 µM | [6] 27.2 µM | [10] 27.3 µM | [12] 27.4 µM | [15] 27.2 µM
not listed: [20]
inactive: all other assays above

CC(=O)OC(C)C
not listed: [4] | [16] | [18]
inactive: all other assays above

COC(F)(F)C(F)(C(F)(F)F)C(F)(F)F
not listed: [16] | [18] | [20]
inactive: all other assays above

CC(=O)OCCC1CCCCC1
not listed: [6] | [20]
inactive: all other assays above

CO[Si](OC)(OC)c1ccccc1
not listed: [9] | [20]
inactive: all other assays above

CCOC(=O)c1ccc(N(C)C)cc1
active: [4] 44.4 µM
not listed: [20]
inactive: all other assays above

O=C1CCCC(=O)O1
not listed: [11] | [20]
inactive: all other assays above
